Source: PubChem BioAssay
Shown are actives, neighbours in structure and some others; about 3.8% of the full set was active somewhere.
S2 tox: viability counter-screen for ATXN expression inhibitors | S2 cells (HEK-293 line with an ATXN2-luciferase reporter) viability, CellTiter-Fluor protease fluorescence, 24 h | Potency, µM (highest dose often 56.7 µM), usual class: cytotoxic | hit rate 0.49% among 400,000; further: nearly all actives have a fitted effect of over 40% in size
HT1080-NT tox: kills 2HG-producing HT-1080-NT fibrosarcoma cells; HT-1080-NT fibrosarcoma viability, CellTiter-Glo ATP luminescence, 48 h; Potency, µM (highest dose often 46.1 µM), for the others: at the top dose activity, negative = less viability, hits mostly cytotoxic; hit rate 1.6% among 360,000;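 further: NT is the 2HG producing partner of a matched IDH1 knockdown line; 0% = DMSO-treated cells and -100% = media-only wells without cells; nearly all actives have a fitted effect of over 55% in size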
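Viability by CellTiter-Glo luminescence after 48 h compound exposure at 37C of HT-1080-NT cells (750/well, RPMI, 5% FBS). % activity scaled between DMSO wells and medium-only wells, then curve-fitted and categorized by curve class.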
ATXN2 expr inh: reduces ATXN2 reporter expression in HEK-293 cells | HEK-293 ATXN2-luciferase reporter, luminescence, 24 h | Potency, µM (doses to about 57 µM), inactives show at the highest dose activity change, negative = inhibition, actives largely listed as inhibitors | hit rate 0.72% among 360,000 | AID 1745845; further: on the % scale 0 is the no-effect control and ±100 the full control effect; nearly all actives have a fitted effect of over 55% in size
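ATXN2-luciferase reporter cells (luciferase flanked by upstream and downstream ATXN2 gene portions) were treated 24 h at 37 °C with compounds at up to 57 uM. SteadyGlo luminescence gave expression; GF-AFC fluorescence gave viability.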
TGFb inhibitor: inhibitors of TGF-b signaling; HepG2 CAGA-GFP TGF-b/SMAD3 reporter, GFP fluorescence, 18 h; TGF-beta stimulated, 500 pg/mL final; Potency, µM (top dose mostly 46.1 µM), inactives show at the highest dose activity, negative = inhibition, most hits filed as inhibitors; hit rate 1.2% among 410,000; AID 588855; further: on the % scale 0 is the no-effect control and ±100 the full control effect; nearly all actives have a fitted effect of over 65% in size
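Inhibition of TGF-beta-driven CAGA-GFP reporter expression in HEPG2 cells is measured by cellular GFP fluorescence after 18 h stimulation with 500 pg/mL recombinant TGF-beta in 1% FBS medium at 37 degrees C.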
HT1080 IDH1KD tx: HT-1080 IDH1 knockdown cell toxicity (counter line). HT-1080 IDH1 knockdown viability, ATP luminescence, 48 h. Potency, µM (titrated, usually from 46.1 µM), for the others: at the highest dose activity, negative = toxicity, actives largely listed as cytotoxic. hit rate 2% among 360,000. AID 686971;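 further: 0% = DMSO wells and -100% = cell-free medium wells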
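In this qHTS, HT-1080 cells depleted of IDH1 are exposed for 48 h at 37 °C to compound titrations. Toxicity is scored from CellTiter-Glo luminescence, with DMSO as full viability and medium alone as none.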
HepG2 viability: HepG2 cytotoxicity, counter-screen for TGF-b inhibitors; HepG2 CAGA-GFP viability, ATP luminescence, 18 h; Potency, µM (titrated, usually from 46.1 µM), inactives show top-dose activity change, negative = cytotoxicity, most hits filed as cytotoxic; hit rate 0.76% among 410,000; AID 588856
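HepG2 CAGA-GFP cells (1000/well, DMEM with 1% FBS) received compound, then TGF-beta at 500 pg/mL final, and were incubated 18 hours at 37 degrees C. Viability was read by CellTiter-Glo luminescence. Media-only wells were set as complete cell-killing and DMSO as no toxicity.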
The depositor's hits bear a star; i = inactive; ? = inconclusive; . = no result shown; ! = a repeat was not active. The call rests on the fitted dose curve; in most records, active means well fitted curve in the direction sought with a large enough effect; inconclusive means small, poorly fitted or top-dose-only effect, or another doubt; inactive means no such curve, though single readings can be large; an effect the other way counts as inactive or inconclusive. Potency means the concentration at half of the fitted maximal effect.

SMILES | S2 tox | HT1080-NT tox | ATXN2 expr inh | TGFb inhibitor | HT1080 IDH1KD tx | HepG2 viability
Cc1ccc(C(=O)N[C@@H](C)CN2C3=NC[C@@H](Cc4ccccc4)N3C[C@H]2Cc2ccc(O)cc2)cc1Br | 25µM* | ? | ? | ? | ? | -103%
CCCCC[C@H]1CCCCC[C@H](O)C[C@H](O)[C@@H](O)/C=C/C(=O)O1 | i | -2% | -10% | . | -7% | .
O=C(CN1CCCCC1)c1ccccc1 | . | . | . | ? | . | -16%
CC(C)CC(=O)N(Cc1ccccc1)S(=O)(=O)c1ccc2c(c1)oc(=O)n2C | i | . | 4% | ? | . | -29%
O=c1[nH]c2ccccc2n1C1CCN(C(c2nnnn2Cc2ccccc2)C2CC2)CC1 (centres undefined) | ? | ? | ? | -40% | 21µM* | 0%
O=C(NCCc1ccc(F)cc1)C(=O)NCC(c1cccs1)S(=O)(=O)c1ccc(Cl)cc1 (centres undefined) | ? | . | ? | -11% | . | -18%
O=C(Oc1ccc([N+](=O)[O-])cc1)N1CCC(C(O)(c2ccc3c(c2)OCO3)c2ccc3c(c2)OCO3)CC1 | . | . | -14% | . | . | .
C=CCO[C@@H](Cn1ccnc1)c1ccc(Cl)cc1Cl | i | . | . | . | . | .
C[N+]1([O-])[C@@H]2CC[C@H]1CC(OC(=O)C(CO)c1ccccc1)C2 (some centres undefined) | i | . | . | . | . | .
Cc1oc(-c2ccccc2Cl)nc1CN1C(=O)CN=C(c2ccccc2)c2cc(Cl)ccc21 | . | . | ? | -1% | . | 5%
CSc1ccc(C(=O)C2CCCN(Cc3cc4ccccc4[nH]3)C2)cc1 (centres undefined) | i | 23µM* | -38% | ? | ? | 0%
CCn1cc2nc(SCc3cccc(C(F)(F)F)c3)n(Cc3ccc(OC)cc3)c(=O)c2n1 | i | . | -26% | ? | . | -28%
NC(N)=N/N=C/c1ccc(N(c2ccccc2)c2ccccc2)cc1 | . | ? | . | 13µM* | ? | 7.9µM*
CCOP(=O)(OCC)C(NC(=O)Nc1ccc(Cl)c(Cl)c1)c1ccccc1 (centres undefined) | i | ? | -12% | -17% | ? | 1%
COC(=O)C1=C(c2cc3ccccc3o2)C[C@@H]2CC[C@H]1N2C(=O)N1CCOCC1 | ? | 23µM* | -12% | ? | ? | 0%
Cn1cccc1/C=C1\C(=O)NC(=O)N(Cc2ccco2)C1=O | i | -11% | 9% | 3% | -9% | -5%
CN(Cc1cccc(-c2ccncc2)c1)C(=O)Oc1ccccc1Cl | ? | -17% | ? | . | -29% | .
COc1ccc(CCNc2nc3c(c(=O)n(C)c(=O)n3C)n2Cc2ccc(F)cc2)cc1OC | ? | . | -17% | -10% | . | -6%
COc1ccc(Oc2cc(NC(=O)c3nn(C)cc3[N+](=O)[O-])cc([N+](=O)[O-])c2)cc1 | i | 18µM* | -4% | 10µM* | 5.2µM* | 18µM*
CN(Cc1cccc(-c2ccncc2)c1)C(=O)Oc1ccccc1Cc1ccccc1 | 18µM* | 18µM* | ? | . | 13µM* | .
COc1ccc(C(=O)NCCn2cc(SCc3ccc(C(F)(F)F)cc3)c3ccccc32)cc1OC | i | . | -24% | 7.1µM* | . | -16%
COc1ccc(C(=O)N2CCOCC2)cc1S(=O)(=O)N1CCC(C)CC1 | i | 14% | 7% | 11% | 15% | 8%
CCNC(=O)[C@H]1O[C@@H](n2cnc3c(N)ncnc32)[C@H](O)[C@@H]1O | i | 7% | 9% | -15% | 6% | 14%
Cn1c(O)c(C=Nc2ccccc2)c(=O)n(C)c1=O | i | 2% | -23% | 5% | -7% | -15%
CCOc1cc(CNCCc2c[nH]c3ccccc23)cc(Cl)c1OC | ? | 18µM* | ? | 16µM* | 21µM* | -94%
SMILES | S2 tox | HT1080-NT tox | ATXN2 expr inh | TGFb inhibitor | HT1080 IDH1KD tx | HepG2 viability
CCC(=O)N1N=C(c2c(O)n(C)c(=O)n(C)c2=O)CC1c1ccccc1 (centres undefined) | ? | ? | . | -23% | 6.5µM* | 5%
CN1CC=C(/C=C/c2ccc(-c3ccccc3)cc2)CC1 | ? | -17% | . | ? | -13% | 11µM*
Oc1c(Cl)cccc1Cc1cc(Cl)cc(Cl)c1O | i | ? | ? | 11µM* | ? | -29%
ClCCCN1CCN(c2cccc(Cl)c2)CC1 | i | . | 0% | . | . | .
Cc1cccc(C)c1-n1nnnc1C(c1cccs1)N1CCC(n2c(=O)[nH]c3ccccc32)CC1 (centres undefined) | . | -28% | ? | ? | ? | -4%
CSCCC(c1nnnn1Cc1ccccc1)N1CCC(n2c(=O)[nH]c3ccccc32)CC1 (centres undefined) | 14µM* | ? | ? | ? | ? | -16%
Cc1ccc2c(c1)[C@@H]1CN(C)CC[C@@H]1N2C(=O)Nc1cccc(C(F)(F)F)c1 | i | 13µM* | ? | ? | ? | -92%
CN1CCC(O)(c2cccs2)C(C(=O)c2cccs2)C1 (centres undefined) | i | 23µM* | 19% | ? | ? | -30%
COc1ccc(/C=N\NC(=O)c2cccc(F)c2)cc1COc1ccccc1 | ? | 1.2µM* | 5% | ? | 0.58µM* | 46%
Oc1c(C(Nc2cccnc2)c2ccccc2F)ccc2cccnc12 (centres undefined) | . | . | . | ? | . | -10%
COC1C(O)C(C)OC(OC2C(Oc3cccc4c(O)c5c(=O)oc6ccc(C)c7c(=O)oc(c34)c5c67)OC(C)C(O)C2O)C1O (centres undefined) | i | ? | 10µM* | 3% | ? | 6%
COc1ccc(NP(=O)(Oc2ccccc2OC)Oc2ccccc2OC)cc1 | i | 1% | . | -5% | -14% | 0%
CC1CCCN(CCCNC(=O)c2ccc3c(c2)N(Cc2cccc(Cl)c2)C(=O)c2ccccc2S3=O)C1 (centres undefined) | ? | -25% | . | 18µM* | ? | 13µM*
CCOC(=O)[C@]12Cc3cc(Cl)ccc3[C@H]1N(Cc1ccccc1)C(=O)c1ccccc12 | i | -19% | -25% | ? | -1% | -14%
COC(=O)C1=C(c2ccc(-c3ccccc3)c(F)c2)C[C@@H]2CC[C@H]1N2C(=O)N1CCCCC1 | ? | ? | ? | ? | 21µM* | -5%
Nc1nonc1-n1nnc(C(=O)N/N=C/c2ccc3c(c2)OCO3)c1CSc1ccccc1 | i | 9% | -17% | 29% | -3% | 10%
COc1ccc(C2=C(C(C)=O)Sc3nnc(-c4ccc(C)cc4)n3N2C(C)=O)cc1OC | . | . | . | ? | . | -16%
